Only some compounds are listed: those with a hit (about 0.38% of all), similar ones and a draw of the others.
Rac1 mut GTP – modulators of GTP binding to human Rac1 activated mutant; percent activity (GTP binding), % at 10 µM; GST-Rac1 activated beads, fluorescent GTP binding, flow cytometry; actives lie on both sides; 100% means binding = to untreated wells; P63000; 0.11% of 190,000 active;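 active = GTP binding at least 20 percentage points away from the 100% baseline, in either direction, so actives lie on both sides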
Rac1 wt modul – human Rac1 wildtype GTP binding, inhibitors and activators. GST-Rac1 beads, fluorescent GTP binding, flow cytometry; actives lie on both sides; 0 = cold GTP competed, 100 = untreated. GTP binding activity (% of control), % at 10 µM. AID 757. P63000. 0.27% of 190,000 active;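 active = GTP binding activity at least 20 points away from the 100% control level, either lower or higher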
HRas wt GTP bind – changes GTP binding to wildtype human HRas | GST-Ras wt beads, Bodipy-FL-GTP binding, flow cytometry; actives lie on both sides | GTP binding activity, % at 10 µM | 0.14% of 190,000 active | AID 759;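 active = GTP binding activity at least 20% away from the 100% baseline, either lowered as inhibitor or raised as activator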;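 also: 0% = unlabeled GTP competition control and 100% = no-compound control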
Target sequence (P01112 whole entry, looked up): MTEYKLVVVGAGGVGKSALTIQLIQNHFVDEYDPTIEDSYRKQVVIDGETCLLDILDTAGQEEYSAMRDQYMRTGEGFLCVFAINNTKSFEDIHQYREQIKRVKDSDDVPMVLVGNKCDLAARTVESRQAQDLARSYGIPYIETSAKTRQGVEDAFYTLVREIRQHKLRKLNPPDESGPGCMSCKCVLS
Rab2A wt mod – changes GTP binding to wildtype dog Rab2A, up or down; P61105; GST-Rab2 wt beads, Bodipy-GTP binding, flow cytometry; GTP binding activity, % at 10 µM; 0.19% of 190,000 active; AID 760;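 active = GTP binding activity at least 20 points away from 100%, either lowered or raised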;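 also: 0% = beads with excess unlabeled GTP and 100% = no-compound control corrected for plate trend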
Cdc42 wt GTP – modulators (inhibitors or activators) of GTP binding to human Cdc42 wildtype; percent activity (GTP binding), % at 10 µM; GST-Cdc42 beads, Bodipy-GTP binding, flow cytometry; actives lie on both sides; 0.2% of 190,000 active;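 active = percent activity GTP binding at least 20 points away from the 100% baseline, either down as inhibitor or up as activator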;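 also: median bead fluorescence of bound Bodipy-FL-GTP at 100 nM; 0% = excess unlabeled GTP control and 100% = no compound control; below 100% means less GTP binding so inhibitor and above means activator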
Target sequence (P60953 whole entry, looked up): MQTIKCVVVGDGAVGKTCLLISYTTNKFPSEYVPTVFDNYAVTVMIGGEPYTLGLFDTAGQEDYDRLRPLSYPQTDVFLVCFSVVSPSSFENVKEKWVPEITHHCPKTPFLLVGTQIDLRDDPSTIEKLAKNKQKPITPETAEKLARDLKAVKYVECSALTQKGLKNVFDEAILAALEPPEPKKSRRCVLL
Rab7 wt GTP bind – alters GTP binding to wildtype dog Rab7. GST-Rab7 beads, fluorescent GTP binding, flow cytometry; actives lie on both sides; untreated = 100%, excess cold GTP = 0%. GTP binding activity (percent of control), % at 10 µM. 0.055% of 190,000 active;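 active = fluorescent GTP binding to Rab7 beads changed by at least 20 points from the 100% baseline, either direction, mostly lower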;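 also: median green fluorescence of bound Bodipy-FL-GTP per Rab7 bead population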
Numbers without * were called inactive; [ ] = another dose, or the depositor's remark.

SMILES	Rac1 mut GTP	Rac1 wt modul	HRas wt GTP bind	Rab2A wt mod	Cdc42 wt GTP	Rab7 wt GTP bind
COc1ccc([N+](=O)[O-])cc1N(CC(O)CN1CCCCC1)S(=O)(=O)c1ccc(C)cc1 (stereo not drawn)	98	99	99	100	99	104
Cc1ccc(NC(=S)N(Cc2ccccc2)Cc2cccs2)c(C)c1	96	96	99	99	100	103
CN1C(=O)/C(=C2\SC(=S)N(CC3CCCO3)C2=O)c2ccccc21 (stereo not drawn)	101	104	102	102	104	102
C=CCN(c1ccccc1)S(=O)(=O)c1ccc2c(c1)oc(=O)n2C	97	102	100	99	97	100
COc1ccc(OCCN2C(=O)c3ccccc3C2=O)cc1	107	127*[activator]	93	106	111	96
COc1cc(/C=C2\SC(c3ccccc3)=NC2=O)cc(Cl)c1O	81	81	81	77*	78*	88
C[C@@H]1NC(=O)[C@H](CCC(=O)O)NC(=O)c2cc([N+](=O)[O-])cc(F)c2NCCC[C@@H](C(N)=O)NC1=O	99	102	98	102	102	94
Nc1[nH]n2c(=O)c3c(nc2c1N=Nc1ccccc1)CCCC3	85	85	73*	71*	72*	94
O=C(NCCc1c[nH]c2ccccc12)c1cccc(S(=O)(=O)Nc2ccccc2Cl)c1	89	80	83	79*	93	88
COc1ccc(C2=Nn3c(nnc3-c3ccccc3)SC2)cc1OC	90	78*	80	82	80	93
O=C(CCc1nc2ccccc2[nH]c1=O)OCC(=O)N1CCc2ccccc21	106	130*[activator]	106	107	114	103
CCOC(=O)c1c(C)[nH]c(C)c1C(=O)COc1ncnc2cc([N+](=O)[O-])ccc12	81	63*	70*	63*	64*	74*
Cc1cc(NCc2ccccn2)n2c(nc3ccccc32)c1C#N	84	66*	75*	70*	72*	78*
COc1ccc(OC)c(N2CC(O)(c3cccs3)[N+]3=C2SCCC3)c1 (stereo not drawn)	96	98	101	98	95	105
CCOC(=O)C1=NN(c2ccc(C)cc2)CC1C(=O)OC (stereo not drawn)	97	123*[activator]	96	97	118	95
COc1ccc(/C=C2\SC(=S)NC2=O)cc1OS(=O)(=O)c1ccc(NC(C)=O)cc1	110	135*[activator]	111	108	108	118
CC(=O)Cc1nsc(Nc2ccc(C)cc2)n1	95	103	101	101	98	102
O=C(NC1CCCCC1)C(c1cccs1)N(C(=O)c1ccco1)c1ccc2c(c1)OCCO2 (stereo not drawn)	100	99	98	98	99	90
O=C(O)c1cccc(S(=O)(=O)Nc2ccccc2Cl)c1	98	97	98	97	101	99
CCOC(=O)c1c(NC(C)=O)sc2c(O)c(CN3CCN(CC)CC3)ccc12	98	99	98	97	101	102
COc1ccc(N(C)C2=NS(=O)(=O)c3ccccc32)cc1	97	104	100	99	101	98
CC(C)(C)C1CCc2onc(C(=O)NC3CCCC3)c2C1 (stereo not drawn)	98	102	104	100	105	99
CSc1nnc(-c2cc(Br)ccc2N=Cc2c(C)[nH]n(-c3ccccc3)c2=O)c(=O)[nH]1	80	88	85	81	78*	93
CCCOc1ccc(C(CC(=O)O)NC(=O)c2sc3ccccc3c2Cl)cc1 (stereo not drawn)	69*	76*	77*	75*	72*	93
O=C1/C(=C\c2cccnc2)Sc2ccccc21	88	84	90	89	72*	90
SMILES	Rac1 mut GTP	Rac1 wt modul	HRas wt GTP bind	Rab2A wt mod	Cdc42 wt GTP	Rab7 wt GTP bind
CCCOc1ccc(N2C(=O)CC(N(CCC)C(=O)CCC(=O)O)C2=O)cc1 (stereo not drawn)	101	101	100	99	101	97
CN(/N=C/c1ccco1)C1=NS(=O)(=O)c2ccccc21	80	64*	76*	73*	71*	85
CCCCCc1c(O)nc(SCC(=O)NCC2CCCO2)[nH]c1=O (stereo not drawn)	95	102	98	98	98	95
C=CCN1C(=NC(=O)CCCC(=O)O)SC2CS(=O)(=O)CC21 (stereo not drawn)	99	100	97	99	104	76*
CCn1c(=N)c(S(=O)(=O)c2ccc(C)cc2)cc2c(=O)n3ccccc3nc21	90	74*	84	84	81	95
C=CCn1c(-c2csc(-c3ccc(Cl)cc3)n2)n[nH]c1=S	101	120*[activator]	110	112	116	105
Cc1c(Cl)cccc1NS(=O)(=O)c1ccc2c(c1)C1C=CCC1C(c1ccc(C(=O)O)cc1)N2 (stereo not drawn)	73*	84	83	80	78*	92
Cc1nc2ccc(Cl)cc2c(-c2ccccc2Cl)c1CC(=O)O	88	87	90	86	82	92
Cc1ccc(NC(=O)C2=C(c3ccccc3)S(=O)(=O)CCS2(=O)=O)cc1	82	83	86	84	78*	94
CCC(c1nnnn1Cc1ccco1)N1CCN(c2cc(Cl)ccc2C)CC1 (stereo not drawn)	102	110	104	103	102	103
Cc1ccccc1-n1c(SCc2c(C)noc2C)nnc1-c1cccnc1	110	132*[activator]	110	115	118	111
Cc1ccc(-c2nnc(SCC(=O)N3CCCc4ccccc43)n2N)cc1	93	107	99	97	94	98
COc1cccc2sc(Nc3nc(-c4ccccn4)cs3)nc12	90	79*	85	83	88	88
O=C1C=C(Nc2ccc(Cl)cc2)CC(c2ccccc2)C1 (stereo not drawn)	100	101	100	97	98	96
Cc1nc2nc(SCC(=O)O)nn2c(C)c1Cc1c(F)cccc1Cl	70*	78*	78*	73*	72*	87
O=C(CCCN1C(=O)c2ccccc2C1=O)Oc1ccc(F)cc1	102	102	105	107	108	105
COc1cccc(N=Nc2c(N)[nH]n3c(=O)cc(-c4ccccc4)nc23)c1	91	93	92	88	92	94
Cc1cc(-c2n[nH]c(=S)n2/N=C/c2ccc(Cl)c([N+](=O)[O-])c2)n[nH]1	94	96	94	92	97	99
COc1cccc(/C=N/Nc2nn3cnnc3c3ccccc23)c1O	70*	70*	59*	60*	58*	77*
Clc1ccc(-c2ccc(/C=N/Nc3nncc(-c4ccccc4)n3)o2)cc1	94	94	96	96	98	92
